14-3-3 Bad PPI: disrupts binding of bovine 14-3-3 zeta to phospho-Bad peptide. P63103. TR-FRET 14-3-3zeta/Dy647-pBad peptide displacement, 1 h. inhibition, % at 21.7 µM. hit rate 0.71% among 220,000;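 active means inhibition above about 70%, limit read from the data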;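 further: 0% = full 14-3-3 plus peptide FRET controls and 100% = background without 14-3-3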
Target sequence (P63103 whole entry, looked up): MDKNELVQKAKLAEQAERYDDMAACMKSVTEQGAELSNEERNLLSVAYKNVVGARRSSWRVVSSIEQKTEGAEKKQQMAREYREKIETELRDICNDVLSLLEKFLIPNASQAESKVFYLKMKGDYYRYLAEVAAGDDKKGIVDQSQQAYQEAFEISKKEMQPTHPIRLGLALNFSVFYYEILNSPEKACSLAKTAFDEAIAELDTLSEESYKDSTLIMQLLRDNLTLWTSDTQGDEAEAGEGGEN
Mcl1-Noxa inh: Mcl-1/Noxa interaction inhibition. AID 1022. hit rate 1.5% among 220,000. TR-FRET Mcl-1/Noxa peptide binding, 2 h. inhibition, % at 21.7 µM. Q07820;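 active means compounds that cut the protein-peptide binding signal by more than 50% relative to plate controls in a single-dose test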;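 further: His-tagged Mcl-1 with rhodamine Noxa BH3 peptide and terbium anti-His antibody; 0% = Mcl-1 plus Noxa peptide wells and 100% = peptide-only wells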
p47phox inh: blocks human p47phox regulatory protein of NADPH oxidases | P14598 | p47phox/p22phox peptide binding, fluorescence polarization, 2 h | inhibition, % at 24.7 µM | hit rate 0.53% among 220,000;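 active means inhibition above about 30%, limit read from the data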;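 further: 0% = p47phox with labelled peptide and 100% = labelled peptide alone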
Mcl1-Bid inh: disrupts binding of human Mcl-1 to Bid peptide. hit rate 0.97% among 220,000. TR-FRET Mcl-1/Bid-Dy647 peptide binding, 1536-well. Q07820. AID 1021. inhibition, % at 21.7 µM;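 active means compounds that cut the binding signal by more than half at the single screening dose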;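 further: His-tagged Mcl-1 with europium anti-His antibody binding Bid BH3 peptide; 0% = Mcl-1 plus peptide wells and 100% = peptide-only wells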
Mcl-1 Bim block: disrupts Bim peptide binding to human Mcl-1. Q07820. Bead-based flow cytometry, Bim peptide-Mcl-1 binding. inhibition, % at 10 µM. hit rate 0.1% among 190,000; in the data active means inhibition above about 40%;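 further: 0% = no compound tracer wells and 100% = peptide blocker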
* marks the source's active call; other numbers are inactive results; . = no result shown; [ ] = dose if it differs, or a comment. An excerpt weighted towards active compounds, which were near 3.1% of everything screened.

SMILES | 14-3-3 Bad PPI | Mcl1-Noxa inh | p47phox inh | Mcl1-Bid inh | Mcl-1 Bim block
COC(=O)CSc1[nH]c(=O)cc(C)c1C#N | 4 | 7 | -11 | -4 | -1
COc1cccc(CN2CCCC(CNC(=O)c3ccc(F)cc3)C2)c1OC (stereo not drawn) | 0 | 4 | 3 | -10 | -3
CCOC(=O)CCNCc1ccc(OC)c(OC)c1 | 5 | 54* | -3 | -3 | .
COc1ccc(NC2=NCC(=O)N2Cc2cccs2)cc1 | 75* | 32 | 4 | 17 | 2
CCn1c(=O)cc(SCC(=O)Nc2ccc(C)cn2)c2ccccc21 | 3 | 3 | -14 | -59 | 1
CCCC(c1nnnn1Cc1cccs1)N1CCN(C2CCCC2)CC1 (stereo not drawn) | 29 | 20 | 1 | 32 | -4
CCCCc1ccc(-n2c(Cc3cccs3)n[nH]c2=S)cc1 | -10 | 25 | -2 | -27 | -4
COC(=O)c1c(NC(=O)CSc2nnc3ccccn23)sc2c1CCC2 | -16 | -2 | 0 | -66 | 0
CCC1=C(OC(=O)N(CC)CC)N2C(=O)OC(=NCCc3c[nH]c4ccccc34)[C@]2(Cc2ccccc2)[C@H]2C1=CC[C@H]1C(=O)N(C)C(=O)[C@H]12 | -11 | -10 | -24 | -68 | .
O=C1CC(/C=C/c2ccc([N+](=O)[O-])cc2)=Nc2ccccc2N1 | -5 | 9 | 12 | 4 | .
COc1ccccc1N1CCN(C(=O)c2ccc3nc(-c4ccco4)c(-c4ccco4)nc3c2)CC1 | -9 | 63* | -8 | -45 | -5
CC(/C=C/C=C/c1ccccc1)=N/NC(=O)c1ccc2c(c1)OCCO2 | 3 | 10 | -5 | -18 | .
Cc1nn(CCC(=O)NNC(=S)NCC(C)C)c(C)c1Br | -4 | 19 | -8 | 0 | -1
COc1ccccc1N1CCN(Cc2c[nH]c3ccccc23)CC1 | -20 | 7 | -11 | -25 | .
O=C(CSc1nnc2c3ccccc3c3ccccc3c2n1)Nc1ccccc1F | 6 | 61* | -105 | 4 | 7
COc1ccc(C)c2sc(=NC(=O)c3ccccc3)n(C)c12 | 2 | -5 | 45* | 0 | 0
[O-]/C(=C(\C(=S)Nc1cccc2ccccc12)[n+]1ccccc1)c1ccc2c(c1)OCCO2 | 4 | 4 | -6 | -26 | -5
C#CCOCCOCCOCCNc1nc(N2CCN(C(=O)Cn3cc(CCCN=C(N)N)nn3)CC2)nc(N2CCN(C(=O)[C@H]([C@@H](C)CC)n3cc(CCC(=O)O)nn3)CC2)n1 | 12 | 0 | -9 | 6 | -3
O=[N+]([O-])c1ccc(-c2ccc(/C=N/c3c(-c4ccco4)nc4ccccn34)o2)c(Cl)c1 | 10 | 62* | -6 | 57* | 6
CCC(=O)N1CC2(CC(c3cccc([N+](=O)[O-])c3)=NO2)C[C@H]1C(=O)NCC(N)=O (stereo partly drawn) | 10 | 2 | 35* | -6 | -2
Cc1ccc(-n2cccc2/C=C2/C(=N)N3C(=NC2=O)SN=C3S(C)(=O)=O)cc1 | 10 | 98* | -71 | -17 | -1
CCOC(=O)c1c(NC(=O)CSc2ncnc3ccccc23)sc(C)c1C | 17 | 20 | 17 | 59* | 0
O=C(Nc1ccc([N+](=O)[O-])cc1)c1cc(-c2ccccn2)nc2c(Cl)cccc12 | 71* | 49 | -6 | 42 | 5
O=C(COc1cccnc1[N+](=O)[O-])c1ccc(Cl)s1 | 25 | 82* | -3 | 80* | .
CCCCCSc1nnc2c(n1)OC(c1cccn1C)N(C(C)=O)c1ccccc1-2 (stereo not drawn) | -10 | 7 | -6 | 98* | 0
SMILES | 14-3-3 Bad PPI | Mcl1-Noxa inh | p47phox inh | Mcl1-Bid inh | Mcl-1 Bim block
CC(C)OC(=O)CSc1nnc2n1C(C)(C)Cc1ccccc1-2 | . | -6 | 4 | -50 | -2
O=C(Nc1ccc2nc(-c3ccco3)c(-c3ccco3)nc2c1)N1CCCCCC1 | 35 | 105* | -29 | 59* | 16
Cc1ccc(C)c(N2CCN(C(=O)c3ccc4nc(-c5ccco5)c(-c5ccco5)nc4c3)CC2)c1 | 3 | 0 | -46 | -4 | 2
CCN1CCN(CCCOc2ccccc2-c2ccccc2)CC1 | 71* | 4 | 5 | 49 | 0
O=C(CN1CCC(N2CCCCC2)CC1)N1CCCc2ccccc21 | 87* | 31 | -7 | 26 | -1
COc1cc(C2N(c3ccc(Cl)cc3)C(=O)C3CCCN32)cc(OC)c1OC (stereo not drawn) | -1 | 0 | -22 | -13 | 1
O=C(O)c1ccc(-n2cccc2/C=C2/NC(=O)N(c3ccccc3)C2=O)cc1 | 65 | 72* | -30 | -34 | .
Nc1c(-c2ccccc2)c(CSc2nc3ccccc3[nH]2)nn1-c1ccc(C(=O)O)cc1 | -1 | 0 | -10 | -59 | 0
